# Laboratory results as given in PubChem BioAssay AID1159580 (chemical genetic matrix, 2015).
# The whole screen tested about 5,500 compounds, of which about 2,000 (36%) were called active. Inconclusive results (about 18%) are left out. Some of the results follow. A number with no mark means an inactive call. Rule as the data show it: active = normalized growth mostly below about 0.91 (no sharp cut-off); inconclusive = no clear call, values can overlap the other calls; inactive = mostly above about 0.92.
# Assay: chemical genetic growth profiling, strain panel (AID 1159580);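 also: tested at 20 µM; growth read once vehicle control cultures reached saturation at 30 °C; 1 = growth at the plate median or of vehicle wells; lower values mean less growth of the strain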
# Conditions: growth OD
smiles,measurement,setting,value
CN1CCN(CCC=C2c3ccccc3Sc3ccc(S(=O)(=O)N(C)C)cc32)CC1,normalized growth,"S. cerevisiae deletion strains, locus YJR043C, strain POL32, active compounds read low",1.01
same,normalized growth,"S. cerevisiae deletion strains, locus YJR066W, strain TOR1, active compounds read low",0.922
same,normalized growth,"S. cerevisiae deletion strains, locus YKL009W, strain mrt4, active compounds read low",0.971
same,normalized growth,"S. cerevisiae deletion strains, locus YKL068W, active compounds read low",1.01
same,normalized growth,"S. cerevisiae deletion strains, locus YKL085W, strain MDH1 (second series), active compounds read low",1
same,normalized growth,"S. cerevisiae deletion strains, locus YKL085W, strain MDH1, active compounds read low",1
same,normalized growth,"S. cerevisiae deletion strains, locus YKL160W, strain elf1, active compounds read low",0.97
same,normalized growth,"S. cerevisiae deletion strains, locus YKL190W, strain CNB1, active compounds read low",1.02
same,normalized growth,"S. cerevisiae deletion strains, locus YKR001C, strain vps1, active compounds read low",0.916
same,normalized growth,"S. cerevisiae deletion strains, locus YKR026C, strain gcn3, active compounds read low",1.01
same,normalized growth,"S. cerevisiae deletion strains, locus YKR091W, strain srl3, active compounds read low",1.01
same,normalized growth,"S. cerevisiae deletion strains, locus YLL001W, strain dnm1, active compounds read low",0.906
same,normalized growth,"S. cerevisiae deletion strains, locus YLL026W, active compounds read low",1
same,normalized growth,"S. cerevisiae deletion strains, locus YLL041C, strain sdh2, active compounds read low",0.992
same,normalized growth,"S. cerevisiae deletion strains, locus YLR027C, strain aat2, active compounds read low",0.982
same,normalized growth,"S. cerevisiae deletion strains, locus YLR039C, strain RIC1, active compounds read low",1.27
same,normalized growth,"S. cerevisiae deletion strains, locus YLR058C, strain SHM2, active compounds read low",1.01
same,normalized growth,"S. cerevisiae deletion strains, locus YLR102C, strain apc9, active compounds read low",0.964
same,normalized growth,"S. cerevisiae deletion strains, locus YLR113W, strain HOG1, active compounds read low",0.983
same,normalized growth,"S. cerevisiae deletion strains, locus YLR221C, strain rsa3, active compounds read low",0.979
same,normalized growth,"S. cerevisiae deletion strains, locus YLR258W, strain gsy2, active compounds read low",0.991
same,normalized growth,"S. cerevisiae deletion strains, locus YLR262C, strain YPT6 (second series), active compounds read low",1.11
same,normalized growth,"S. cerevisiae deletion strains, locus YLR262C, strain YPT6, active compounds read low",1.31
same,normalized growth,"S. cerevisiae deletion strains, locus YLR268W, strain sec22, active compounds read low",0.88 (active)
same,normalized growth,"S. cerevisiae deletion strains, locus YLR320W, strain mms22, active compounds read low",0.893
same,normalized growth,"S. cerevisiae deletion strains, locus YLR330W, strain CHS5, active compounds read low",1
same,normalized growth,"S. cerevisiae deletion strains, locus YLR342W, strain FKS1 (second series), active compounds read low",0.99
same,normalized growth,"S. cerevisiae deletion strains, locus YLR342W, strain FKS1, active compounds read low",0.954
same,normalized growth,"S. cerevisiae deletion strains, locus YLR357W, strain rsc2, active compounds read low",0.983
same,normalized growth,"S. cerevisiae deletion strains, locus YLR370C, strain arc18, active compounds read low",0.964
same,normalized growth,"S. cerevisiae deletion strains, locus YLR371W, strain rom2, active compounds read low",0.976
same,normalized growth,"S. cerevisiae deletion strains, locus YLR384C, strain iki3, active compounds read low",1.02
same,normalized growth,"S. cerevisiae deletion strains, locus YLR418C, strain cdc73, active compounds read low",0.764 (active)
same,normalized growth,"S. cerevisiae deletion strains, locus YML016C, strain PPZ1, active compounds read low",1
same,normalized growth,"S. cerevisiae deletion strains, locus YML032C, strain rad52, active compounds read low",0.896 (active)
same,normalized growth,"S. cerevisiae deletion strains, locus YML120C, strain ndi1, active compounds read low",0.984
same,normalized growth,"S. cerevisiae deletion strains, locus YML124C, strain tub3, active compounds read low",0.988
same,normalized growth,"S. cerevisiae deletion strains, locus YMR058W, strain fet3, active compounds read low",0.954
same,normalized growth,"S. cerevisiae deletion strains, locus YMR078C, strain ctf18, active compounds read low",0.983
same,normalized growth,"S. cerevisiae deletion strains, locus YMR125W, strain sto1, active compounds read low",1
same,normalized growth,"S. cerevisiae deletion strains, locus YMR129W, active compounds read low",1.03
same,normalized growth,"S. cerevisiae deletion strains, locus YMR205C, strain PFK2, active compounds read low",0.96
same,normalized growth,"S. cerevisiae deletion strains, locus YMR223W, strain ubp8, active compounds read low",0.899 (active)
same,normalized growth,"S. cerevisiae deletion strains, locus YMR231W, strain pep5, active compounds read low",1.02
same,normalized growth,"S. cerevisiae deletion strains, locus YMR263W, strain SAP30, active compounds read low",1.02
same,normalized growth,"S. cerevisiae deletion strains, locus YMR307W, strain GAS1, active compounds read low",1.07
same,normalized growth,"S. cerevisiae deletion strains, locus YNL067W, strain RPL9B, active compounds read low",1.01
same,normalized growth,"S. cerevisiae deletion strains, locus YNL071W, strain lat1, active compounds read low",0.978
same,normalized growth,"S. cerevisiae deletion strains, locus YNL183C, strain NPR1, active compounds read low",0.946
same,normalized growth,"S. cerevisiae deletion strains, locus YNL209W, strain ssb2, active compounds read low",0.972
same,normalized growth,"S. cerevisiae deletion strains, locus YNL233W, strain BNI4, active compounds read low",1
same,normalized growth,"S. cerevisiae deletion strains, locus YNL248C, strain rpa49, active compounds read low",0.942
same,normalized growth,"S. cerevisiae deletion strains, locus YNL250W, strain rad50, active compounds read low",0.992
same,normalized growth,"S. cerevisiae deletion strains, locus YNL271C, strain bni1, active compounds read low",0.986
same,normalized growth,"S. cerevisiae deletion strains, locus YNL298W, strain CLA4, active compounds read low",0.977
same,normalized growth,"S. cerevisiae deletion strains, locus YNL307C, strain MCK1, active compounds read low",0.791 (active)
same,normalized growth,"S. cerevisiae deletion strains, locus YNL322C, strain KRE1 (second series), active compounds read low",0.996
same,normalized growth,"S. cerevisiae deletion strains, locus YNL322C, strain KRE1, active compounds read low",1.01
same,normalized growth,"S. cerevisiae deletion strains, locus YNR049C, strain mso1, active compounds read low",1.01
same,normalized growth,"S. cerevisiae deletion strains, locus YNR052C, strain pop2, active compounds read low",0.971
same,normalized growth,"S. cerevisiae deletion strains, locus YOL006C, strain TOP1, active compounds read low",0.983
same,normalized growth,"S. cerevisiae deletion strains, locus YOL012C, strain htz1",0.994
same,normalized growth,"S. cerevisiae deletion strains, locus YOL147C, strain pex11, active compounds read low",0.959
same,normalized growth,"S. cerevisiae deletion strains, locus YOR001W, strain rrp6, active compounds read low",0.977
same,normalized growth,"S. cerevisiae deletion strains, locus YOR061W, strain CKA2, active compounds read low",1
same,normalized growth,"S. cerevisiae deletion strains, locus YOR069W, strain VPS5, active compounds read low",1.01
same,normalized growth,"S. cerevisiae deletion strains, locus YOR070C, strain gyp1, active compounds read low",0.991
same,normalized growth,"S. cerevisiae deletion strains, locus YOR080W, strain dia2, active compounds read low",1.03
same,normalized growth,"S. cerevisiae deletion strains, locus YOR083W, strain WHI5, active compounds read low",0.937
same,normalized growth,"S. cerevisiae deletion strains, locus YOR106W, strain vam3, active compounds read low",1
same,normalized growth,"S. cerevisiae deletion strains, locus YOR136W, strain idh2, active compounds read low",0.981
same,normalized growth,"S. cerevisiae deletion strains, locus YOR144C, strain elg1, active compounds read low",0.988
same,normalized growth,"S. cerevisiae deletion strains, locus YOR184W, strain ser1, active compounds read low",0.934
same,normalized growth,"S. cerevisiae deletion strains, locus YOR231W, strain MKK1, active compounds read low",0.984
same,normalized growth,"S. cerevisiae deletion strains, locus YOR265W, strain rbl2, active compounds read low",0.995
same,normalized growth,"S. cerevisiae deletion strains, locus YOR270C, strain vph1, active compounds read low",0.763 (active)
same,normalized growth,"S. cerevisiae deletion strains, locus YOR290C, strain snf2, active compounds read low",0.913
same,normalized growth,"S. cerevisiae deletion strains, locus YOR316C, strain cot1, active compounds read low",0.968
same,normalized growth,"S. cerevisiae deletion strains, locus YPL051W, strain arl3, active compounds read low",0.95
same,normalized growth,"S. cerevisiae deletion strains, locus YPL078C, strain atp4, active compounds read low",0.925
same,normalized growth,"S. cerevisiae deletion strains, locus YPL106C, strain sse1, active compounds read low",0.947
same,normalized growth,"S. cerevisiae deletion strains, locus YPL240C, strain hsp82, active compounds read low",0.999
same,normalized growth,"S. cerevisiae deletion strains, locus YPL256C, strain CLN2, active compounds read low",0.965
same,normalized growth,"S. cerevisiae deletion strains, locus YPR119W, strain clb2, active compounds read low",0.968
same,normalized growth,"S. cerevisiae deletion strains, locus YPR141C, strain kar3, active compounds read low",1.02
same,normalized growth,"S. cerevisiae deletion strains, locus YPR163C, strain tif3, active compounds read low",0.977
same,normalized growth,"S. cerevisiae deletion strains, locus YPR167C, strain met16, active compounds read low",0.985
same,normalized growth,"S. cerevisiae deletion strains, strain wtn01, active compounds read low",0.953
same,normalized growth,"S. cerevisiae strains, strain wild type, active compounds read low",1.01
